Among all 5,500 compounds or so, about 2,000 (36%) were called active. Not shown: some 18% with an inconclusive outcome. Cut-off read from the data, not from the text of the source: active = normalized growth mostly below about 0.91 (no sharp cut-off); inconclusive = no clear call, values can overlap the other calls; inactive = mostly above about 0.92. This is one part of the list.
Assay: chemical genetic growth profiling, strain panel (AID 1159580);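 note: tested at 20 µM; growth read once vehicle control cultures reached saturation at 30 °C; 1 = growth at the plate median or of vehicle wells; lower values mean less growth of the strain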
Details: S. cerevisiae deletion strains, growth OD

Measured: normalized growth

CC(C)C(C)/C=C/C(C)[C@H]1CCC2C3=CCC4CC(=O)CC[C@]4(C)C3CC[C@@]21C (some centres not stated)
inactive: locus YAL013W, strain DEP1, hits give low values 1.04 | locus YAL021C, strain ccr4, hits give low values 0.999 | locus YAL026C, strain drs2, hits give low values 1 | locus YAL030W, strain snc1, hits give low values 1 | locus YBL061C, strain skt5, hits give low values 1 | locus YBR009C, strain hhf1, hits give low values 0.981 | locus YBR021W, strain FUR4, hits give low values 1 | locus YBR023C, strain chs3, hits give low values 0.995 | locus YBR171W, strain sec66, hits give low values 0.986 | locus YBR229C, strain ROT2, hits give low values 1.02 | locus YBR231C, strain swc5, hits give low values 1.03 | locus YBR279W, strain paf1, hits give low values 1 | locus YCL011C, strain gbp2, hits give low values 1.01 | locus YCL016C, strain dcc1, hits give low values 1.01 | locus YCL029C, strain bik1, hits give low values 1.02 | locus YCL061C, strain MRC1, hits give low values 1.01 | locus YCL069W, strain vba3, hits give low values 0.996 | locus YCR088W, strain abp1, hits give low values 1 | locus YDL005C, strain med2, hits give low values 1 | locus YDL035C, strain GPR1, hits give low values 0.992 | locus YDL040C, strain nat1, hits give low values 1 | locus YDL074C, strain BRE1, hits give low values 1 | locus YDL101C, strain DUN1, hits give low values 1.01 | locus YDL185W, strain tfp1, hits give low values 1.01 | locus YDL192W, strain arf1, hits give low values 0.996 | locus YDR001C, strain nth1, hits give low values 1 | locus YDR069C, strain doa4, hits give low values 0.997 | locus YDR101C, strain arx1, hits give low values 1.03 | locus YDR137W, strain rgp1, hits give low values 0.927 | locus YDR150W, strain NUM1, hits give low values 1.02 | locus YDR159W, strain sac3, hits give low values 1 | locus YDR162C, strain NBP2, hits give low values 0.97 | locus YDR195W, strain ref2 0.928 | locus YDR297W, strain sur2, hits give low values 1 | locus YDR318W, strain mcm21, hits give low values 1.01 | locus YDR334W, strain swr1, hits give low values 1 | locus YDR335W, strain msn5, hits give low values 1.01 | locus YDR388W, hits give low values 1.01 | locus YDR392W, strain spt3, hits give low values 0.941 | locus YDR502C, strain sam2, hits give low values 0.999 | locus YEL003W, strain gim4, hits give low values 1.01 | locus YEL037C, strain rad23, hits give low values 1 | locus YEL061C, strain CIN8 (second series), hits give low values 1.01 | locus YEL061C, strain CIN8, hits give low values 1.01 | locus YER015W, strain faa2, hits give low values 1 | locus YER016W, strain bim1, hits give low values 1 | locus YER110C, hits give low values 1.01 | locus YER111C, strain swi4, hits give low values 1 | locus YER155C, strain BEM2 (second series), hits give low values 0.984 | locus YER155C, strain BEM2, hits give low values 1.03 | locus YER167W, strain BCK2, hits give low values 1.03 | locus YFR010W, strain ubp6, hits give low values 1.01 | locus YGL078C, strain dbp3, hits give low values 0.98 | locus YGL086W, strain mad1, hits give low values 1 | locus YGL167C, strain pmr1, hits give low values 0.995 | locus YGL173C, strain kem1, hits give low values 0.995 | locus YGL227W, strain vid30, hits give low values 1 | locus YGL240W, strain doc1, hits give low values 0.999 | locus YGL248W, strain PDE1, hits give low values 1.01 | locus YGL253W, strain hxk2, hits give low values 1.01 | locus YGR078C, strain PAC10, hits give low values 1.01 | locus YGR135W, strain pre9, hits give low values 1 | locus YGR252W, strain gcn5, hits give low values 0.985 | locus YHR013C, strain ard1, hits give low values 0.968 | locus YHR027C, strain rpn1, hits give low values 1.01 | locus YHR030C, strain SLT2, hits give low values 1.03 | locus YHR079C, strain IRE1 (second series), hits give low values 1.01 | locus YHR094C, strain hxt1, hits give low values 1.02 | locus YHR129C, strain ARP1, hits give low values 1.02 | locus YHR142W, strain chs7, hits give low values 1 | locus YHR200W, strain rpn10, hits give low values 1.01 | locus YIL066C, strain RNR3, hits give low values 1.01 | locus YIL073C, strain SPO22, hits give low values 1.02 | locus YIL125W, strain kgd1, hits give low values 1.01 | locus YIR030C, strain dcg1, hits give low values 1.02 | locus YJL092W, strain hpr5, hits give low values 1.01 | locus YJL095W, strain BCK1 (second series), hits give low values 1.01 | locus YJL095W, strain BCK1, hits give low values 1.02 | locus YJL115W, strain asf1, hits give low values 0.99 | locus YJL129C, strain trk1, hits give low values 0.998 | locus YJL134W, strain LCB3, hits give low values 1.02 | locus YJL154C, strain vps35, hits give low values 1.01 | locus YJL164C, strain tpk1, hits give low values 0.998 | locus YJL166W, strain qcr8, hits give low values 1.01 | locus YJL168C, strain set2, hits give low values 1 | locus YJL187C, strain SWE1 (second series), hits give low values 1.01 | locus YJL187C, strain SWE1, hits give low values 1 | locus YJR043C, strain POL32, hits give low values 1.02 | locus YJR075W, strain HOC1, hits give low values 1.03 | locus YKL009W, strain mrt4, hits give low values 0.95 | locus YKL068W, hits give low values 1.01 | locus YKL085W, strain MDH1 (second series), hits give low values 1.02 | locus YKL085W, strain MDH1, hits give low values 1.02 | locus YKL160W, strain elf1, hits give low values 1.01 | locus YKR001C, strain vps1, hits give low values 1.01 | locus YKR026C, strain gcn3, hits give low values 0.971 | locus YKR091W, strain srl3, hits give low values 1.01 | locus YLL001W, strain dnm1, hits give low values 0.997 | locus YLL026W, hits give low values 1 | locus YLL041C, strain sdh2, hits give low values 1 | locus YLR027C, strain aat2, hits give low values 1.01 | locus YLR039C, strain RIC1, hits give low values 0.968 | locus YLR058C, strain SHM2, hits give low values 1.02 | locus YLR102C, strain apc9, hits give low values 1.01 | locus YLR221C, strain rsa3, hits give low values 1.01 | locus YLR258W, strain gsy2, hits give low values 1 | locus YLR262C, strain YPT6 (second series), hits give low values 0.895 | locus YLR262C, strain YPT6, hits give low values 0.952 | locus YLR268W, strain sec22, hits give low values 1 | locus YLR320W, strain mms22, hits give low values 0.965 | locus YLR330W, strain CHS5, hits give low values 1.03 | locus YLR342W, strain FKS1 (second series), hits give low values 1.03 | locus YLR342W, strain FKS1, hits give low values 1 | locus YLR357W, strain rsc2, hits give low values 0.978 | locus YLR370C, strain arc18, hits give low values 0.998 | locus YLR371W, strain rom2, hits give low values 1.01 | locus YLR384C, strain iki3, hits give low values 0.997 | locus YLR418C, strain cdc73, hits give low values 1.03 | locus YML016C, strain PPZ1, hits give low values 1.02 | locus YML032C, strain rad52, hits give low values 1 | locus YML120C, strain ndi1, hits give low values 1.01 | locus YML124C, strain tub3, hits give low values 1.02 | locus YMR058W, strain fet3, hits give low values 1.01 | locus YMR078C, strain ctf18, hits give low values 1.02 | locus YMR125W, strain sto1, hits give low values 1.01 | locus YMR129W, hits give low values 0.999 | locus YMR205C, strain PFK2, hits give low values 0.976 | locus YMR223W, strain ubp8, hits give low values 0.986 | locus YMR231W, strain pep5, hits give low values 0.999 | locus YMR307W, strain GAS1, hits give low values 1.2 | locus YNL067W, strain RPL9B, hits give low values 1.02 | locus YNL071W, strain lat1, hits give low values 1.01 | locus YNL209W, strain ssb2, hits give low values 1.01 | locus YNL233W, strain BNI4, hits give low values 1.03 | locus YNL248C, strain rpa49, hits give low values 0.995 | locus YNL250W, strain rad50, hits give low values 1.01 | locus YNL271C, strain bni1, hits give low values 1 | locus YNL298W, strain CLA4, hits give low values 0.991 | locus YNL307C, strain MCK1, hits give low values 1.02 | locus YNL322C, strain KRE1 (second series), hits give low values 0.996 | locus YNR049C, strain mso1, hits give low values 1 | locus YNR052C, strain pop2, hits give low values 0.971 | locus YOL012C, strain htz1 1.52 | locus YOL147C, strain pex11, hits give low values 1.01 | locus YOR001W, strain rrp6, hits give low values 1 | locus YOR061W, strain CKA2, hits give low values 1.02 | locus YOR069W, strain VPS5, hits give low values 1.02 | locus YOR070C, strain gyp1, hits give low values 1 | locus YOR080W, strain dia2, hits give low values 1 | locus YOR083W, strain WHI5, hits give low values 1.01 | locus YOR106W, strain vam3, hits give low values 0.995 | locus YOR136W, strain idh2, hits give low values 1 | locus YOR144C, strain elg1, hits give low values 1.01 | locus YOR184W, strain ser1, hits give low values 1 | locus YOR265W, strain rbl2, hits give low values 0.999 | locus YOR270C, strain vph1, hits give low values 1.04 | locus YOR290C, strain snf2, hits give low values 0.936 | locus YOR316C, strain cot1, hits give low values 1.01 | locus YPL051W, strain arl3, hits give low values 1.03 | locus YPL078C, strain atp4, hits give low values 1 | locus YPL106C, strain sse1, hits give low values 1.01 | locus YPL240C, strain hsp82, hits give low values 0.998 | locus YPR119W, strain clb2, hits give low values 1.02 | locus YPR141C, strain kar3, hits give low values 1.01 | locus YPR163C, strain tif3, hits give low values 1.01 | locus YPR167C, strain met16, hits give low values 1.01 | strain wtn01, hits give low values 0.991

— PubChem BioAssay AID1159580 (chemical genetic matrix, 2015)
